According to PubChem BioAssay (NCATS):
Records with an inconclusive call do not appear. Calls of active or inactive are those of the source. Calls follow the shape of the dose curve; as a rule, active = well fitted inhibition curve with a large enough effect; inconclusive = small, poorly fitted or top-dose-only effect; inactive = flat fitted curve, though single readings scatter.

Assay: qHTS to identify inhibitors of the type 1 interferon - major histocompatibility complex class I in skeletal muscle: primary screen against the NCATS Pharmaceutical Collection (AID 1347407);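 also: luminescence of HiBiT knocked into endogenous HLA-B as interferon-induced MHC class I level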
Settings: human skeletal muscle cells, IFN-b-induced MHC-I HiBiT luminescence, 24 h; series mostly up to 45.9 µM; activity change, negative = inhibition: at the top concentration
Summary of the method: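 Cells were seeded with 4 ng/ml IFN-beta, incubated 1 h, then dosed with compounds over eight 1:5 steps up to 46 uM final. After 24 h at 37 C, HiBiT lytic reagent was added and luminescence read after 10 min lysis in the dark.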
% is scaled to controls: 0 for no effect and ±100 for the full control effect; potency is read from the fitted curve at half-maximal effect.

SMILES	activity change, negative = inhibition	Potency
O=c1[nH]c2ccccc2n1CCCN1CCC(n2c(=O)[nH]c3cc(Cl)ccc32)CC1	-25.6% (inactive)	–
CN(C)CCc1ccc(O)cc1	6.88% (inactive)	–
C#CCOC(C(=O)OCCN(C)C)(c1ccccc1)c1ccccc1	-24.6% (inactive)	–
N[C@@H](Cc1ccc(N(CCCl)CCCl)cc1)C(=O)O	0.0539% (inactive)	–
Oc1ccc(Cl)cc1Cc1ccccc1	-16.2% (inactive)	–
C[C@]12CC[C@H]3[C@@H](CCC4=CC(=O)CC[C@@H]43)[C@@H]1CC[C@@H]2OC(=O)CCc1ccccc1	-21.8% (inactive)	–
O=C(O)c1ccc2[nH]cc(CCCCN3CC=C(c4ccccc4)CC3)c2c1	8.94% (inactive)	–
CCOC(=O)C1(c2ccccc2)CCN(CCC(C#N)(c2ccccc2)c2ccccc2)CC1	-29.8% (inactive)	–
NCCc1cc(O)c(O)cc1O	-21.8% (inactive)	–
Clc1cccc(N2CCNCC2)c1	-2.32% (inactive)	–
O=C(NC(O)C(Cl)(Cl)Cl)NC(O)C(Cl)(Cl)Cl (stereo not given)	11.2% (inactive)	–
Cc1ccc(-c2nc3ccc(C)cn3c2CC(=O)N(C)C)cc1	11.3% (inactive)	–
CCC(C(N)=O)N1CCCC1=O (stereo not given)	0.937% (inactive)	–
CO[C@]12CC[C@@]3(C[C@@H]1[C@](C)(O)C(C)(C)C)[C@@H]1Cc4ccc(O)c5c4[C@@]3(CCN1CC1CC1)[C@H]2O5	–	48.1 µM (active)
CC[N+]1(C)CCCC(OC(=O)C(O)(c2ccccc2)c2ccccc2)C1 (stereo not given)	-19.5% (inactive)	–
O=P1(NCCCl)OCCCN1CCCl (stereo not given)	-10.1% (inactive)	–
C[C@H]1O[C@@H](O[C@H]2[C@@H](O)C[C@H](O[C@H]3[C@@H](O)C[C@H](O[C@H]4CC[C@@]5(C)[C@H](CC[C@@H]6[C@@H]5CC[C@]5(C)[C@@H](C7=CC(=O)OC7)CC[C@]65O)C4)O[C@@H]3C)O[C@@H]2C)C[C@H](O)[C@@H]1O	–	0.0264 µM (active)
CC1OC(C)OC(C)O1 (stereo not given)	1.25% (inactive)	–
N[C@@H](Cc1ccc(Oc2cc(I)c(O)c(I)c2)c(I)c1)C(=O)O	-1.61% (inactive)	–
C[C@]12CCC(=O)C(O)=C1CC[C@@H]1[C@@H]2CC[C@]2(C)C(=O)CC[C@@H]12	4.61% (inactive)	–
CCN(CC)C(=O)N[C@@H]1C=C2c3cccc4[nH]cc(c34)C[C@@H]2N(C)C1	5.92% (inactive)	–
O=[N+]([O-])c1cc([As](=O)(O)O)ccc1O	-1.47% (inactive)	–
COc1ccc(C(=O)c2c(C)n(CCN3CCOCC3)c3ccccc23)cc1	-3.16% (inactive)	–
CC(C)CC(N(C)C)C1(c2ccc(Cl)cc2)CCC1 (stereo not given)	9.93% (inactive)	–
COc1ccc(Cc2nccc3cc(OC)c(OC)cc23)cc1OC	-2.99% (inactive)	–
c1ccc2c(c1)OCC(C1=NCCN1)O2 (stereo not given)	1.76% (inactive)	–
CCN(CC)CCN1C(=O)CN=C(c2ccccc2F)c2cc(Cl)ccc21	-3.07% (inactive)	–
CN(C)[C@@H]1C(=O)C(C(N)=O)=C(O)[C@@]2(O)C(=O)C3=C(O)c4c(O)cccc4[C@@](C)(O)[C@H]3C[C@@H]12	-23.3% (inactive)	–
CC1NCCOC1c1ccccc1 (stereo not given)	4.66% (inactive)	–
CN1C(=S)CN=C(c2ccccc2)c2cc(Cl)ccc21	24.2% (inactive)	–
